Results on 20 molecules are retold here after PubChem BioAssay AID485290 (National Center for Advancing Translational Sciences (NCATS), 2010).

Each structure is given as a SMILES string. Where “and” joins values, the source holds several entries; their conditions need not be identical. Equal entries are not always repeated. Among all 350,000 compounds or so, about 990 (0.28%) were called active. Roughly 2% stayed inconclusive and do not appear here. This is one part of a sample in which actives are shown more often than they occur. Calls follow the shape of the dose curve; as a rule, active = well fitted inhibition curve with a large enough effect; inconclusive = small, poorly fitted or top-dose-only effect; inactive = no such curve, though single readings can be large or run the other way. Where a structure was tested more than once in an assay, its records may differ in their call.
% is scaled to controls: 0 for no effect and ±100 for the full control effect; potency is read from the fitted curve at half-maximal effect.

The experiment deals with Tyrosyl-DNA phosphodiesterase 1 (Homo sapiens) (UniProt Q9NUW8). Briefly: qHTS Assay for Inhibitors of Tyrosyl-DNA Phosphodiesterase (TDP1). Also: nearly all actives have a fitted effect of over 40% in size. Particulars: recombinant TDP1, AlphaScreen DNA substrate cleavage; series mostly up to 130 µM; activity change, negative = inhibition: at the top concentration. An excerpt: NIH Molecular Libraries Probe Production Network [MLPCN]
Tyrosyl-DNA phosphodiesterase 1 (Homo sapiens), sequence (Q9NUW8 whole entry, looked up): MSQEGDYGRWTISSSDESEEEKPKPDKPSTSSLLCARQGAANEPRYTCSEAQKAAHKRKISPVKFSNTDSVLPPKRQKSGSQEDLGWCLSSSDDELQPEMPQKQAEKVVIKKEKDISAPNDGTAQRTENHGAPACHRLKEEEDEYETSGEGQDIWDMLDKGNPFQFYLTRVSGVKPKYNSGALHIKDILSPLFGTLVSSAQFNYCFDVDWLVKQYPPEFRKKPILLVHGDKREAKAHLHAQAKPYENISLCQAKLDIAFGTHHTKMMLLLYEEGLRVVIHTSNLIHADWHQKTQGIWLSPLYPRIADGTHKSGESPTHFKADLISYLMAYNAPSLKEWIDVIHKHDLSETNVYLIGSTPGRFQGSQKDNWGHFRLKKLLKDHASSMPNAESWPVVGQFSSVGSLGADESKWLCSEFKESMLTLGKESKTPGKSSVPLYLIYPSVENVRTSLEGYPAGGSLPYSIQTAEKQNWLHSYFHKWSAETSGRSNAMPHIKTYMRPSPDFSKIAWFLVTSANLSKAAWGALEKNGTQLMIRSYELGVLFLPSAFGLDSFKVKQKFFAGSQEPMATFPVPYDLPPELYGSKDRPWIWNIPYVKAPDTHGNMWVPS
NIH Chemical Genomics Center [NCGC]
Assay Provider: Yves Pommier and Christophe Marchand, National Cancer Institute
Assay Title: qHTS Assay for Inhibitors of Tyrosyl-DNA Phosphodiesterase (TDP1); also: nearly all actives have a fitted effect of over 40% in size
Human tyrosyl-DNA phosphodiesterase I (Tdp1) is a rational anticancer target because this enzyme is involved in the repair of DNA lesions created by the trapping of human DNA topoisomerase I (Top1) following treatment by anticancer agents such as camptothecins. Recombinant Tdp1 was expressed and purified from E. coli in the laboratory (Anthony et al, Nucleic Acids Research, 2007, Vol. 35, 4474-4484). A Tdp1 DNA substrate bearing a 5' biotin and a 3' phospho-tyrosine was obtained by custom synthesis. This oligonucleotidic DNA substrate was subsequently coupled to a fluorescein isothiocyanate (FITC) group via the free amino group present on the phospho-tyrosine. Tdp1 was screened against the NCGC small molecule library using the AlphaScreen (AS) detection method in which a streptavidin donor AS bead is bound at the 5' end and an anti-FITC AS acceptor bead is bound at the 3' end of the DNA oligonucleotidic substrate. In the presence of Tdp1, the enzyme cleaves the tyrosine-FITC group, leaving a 3' end phosphate on the DNA substrate. This cleavage reaction results in a loss of signal in AS.
[1] 3 ul of buffer is dispensed in columns 3 & 4 as negative control (no enzyme and maximum signal),
[2] 3 ul of enzyme (1 nM final) is dispensed in columns 1,2, 5-48,
[3] 1 ul of substrate (15 nM final) is dispensed throughout the plate,
[4] 1 ul of AS donor/acceptor bead mix (10 ug/ml final) is dispensed throughout the plate
3 ul of Tdp1 enzyme is dispensed to 1536-well Kalypsys black solid bottom plates. Compounds and controls (23 nl) are transferred via Kalypsys Pin Tool. The plates are incubated for 15 min at room temperature, and then 1 ul of substrate is added to start the reaction. After 5 min incubation at room temperature, 1 ul of AS donor/acceptor bead mix is added and the plates are further incubated for 10 min at room temperature. The detection is then performed on a PerkinElmer Envision reader.
For orientation: In qHTS, concentration-response curves come from the screen itself.
For the molecule `CC(C)Nc1nc(Cl)nc(NC(C)C)n1`, the Potency entry is “inactive and 28.2 µM (active)”.
With `C[C@@H]1C[C@H]2CC[C@H](O2)[C@H](C)C(=O)O[C@@H](C)C[C@@H]2CC[C@@H](O2)[C@@H](C)C(=O)O[C@H](C)C[C@H]2CC[C@H](O2)[C@H](C)C(=O)O[C@@H](C)C[C@@H]2CC[C@@H](O2)[C@@H](C)C(=O)O1`, the “activity change, negative = inhibition” value is 8.2% (inactive).
On to `CC(CCC(=O)O)C1CCC2C3C(O)C[C@@H]4CC(O)CC[C@@]4(C)C3CC[C@@]12C` (stereo not given in full), for which the Potency result is “inactive”.
Consider `O=C(O)c1cc[c]([Sb](=[O])([OH])[OH])cc1[N+](=O)[O-]`, for which the Potency is 1.58 µM (active).
Turning to `Nc1ccc(-c2ccc(N)c(N)c2)cc1N`, the “activity change, negative = inhibition” value is 19.3% (inactive).
`CCCCC/C=C\C/C=C\C/C=C\C/C=C\CCCCCC(=O)NCCO`: the Potency result was “inactive and 39.8 µM (active)”.
In the case of `CC(=O)CC(C)C`, the “activity change, negative = inhibition” value is 15.5% (inactive).
On to `CN1[C@H]2CC(OC(=O)[C@@H](CO)c3ccccc3)C[C@H]1[C@H]1O[C@H]12` (stereo not given in full), for which the activity change, negative = inhibition is 5.13% [at 21 µM] (inactive).
Same read-out and setting: the result for `CN(C)C[C@H]1CCCC[C@]1(O)c1cccc(O)c1` reads -0.328% (inactive).
For `O=C1CCc2cccc3c2N1CC3`, the “activity change, negative = inhibition” value was 4.92% (inactive).
On the same count and under the same terms, next, `CCC(CCC(C)C1CCC2C3CC=C4CC(O)CC[C@@]4(C)C3CC[C@@]12C)C(C)C` (stereo not given in full): 5.38% (inactive).
For the molecule `CCN(CC)c1nc(C)cc(OP(=S)(OC)OC)n1`, the “activity change, negative = inhibition” value is 8.2% (inactive).
Regarding `CC(=O)[O][Sn]([c]1ccccc1)([c]1ccccc1)[c]1ccccc1`, the “activity change, negative = inhibition” value was 6.23% (inactive).
Regarding `CCCCC/C=C\C/C=C\C/C=C\CCCCCCC(=O)NCCO`, the Potency result is “inactive”.
As for `O=NO`, the Potency result was “inactive”.
Turning to `CC(C)(O/N=C(\C(=O)N[C@@H]1C(=O)N2C(C(=O)[O-])=C(C[n+]3ccccc3)CS[C@@H]12)c1csc(N)n1)C(=O)O`, the Potency is 12.6 µM (active).
As for `C=CC#N`, the “activity change, negative = inhibition” value was -7.61% (inactive).
In the case of `Cc1cccc2c3c(ccc12)C1=C(C(=O)C3=O)C(C)CO1` (stereo not given), the “activity change, negative = inhibition” value was 22.4% (inactive).
Still for that read-out and setting: the result for `S=P(c1ccccc1)(c1ccccc1)c1c(-c2ccccc2)[nH]c2ccccc12` reads 1.74% (inactive); that for `CCCCCCCCCCCCN=C(N)N`, 0.984% (inactive).
